These results are taken from ChEMBL document CHEMBL4513216, “Probing the Open Global Health Chemical Diversity Library for Multistage-Active Starting Points for Next-Generation Antimalarials” (ACS Infect Dis, 2020).

Among all 69,000 compounds or so, about 8,600 (12%) showed an effect of 50% or more. The entries come from a sample that favours strong results as a whole.

The subject of this assay is Plasmodium berghei. As to the kind of experiment: Screen against P. berghei liver stage (PbLuc), transformed with Luciferase, at 10uM. It is filed as functional, HepG2. Conditions: tested at 10 uM.
On to `CCc1nc(CNCCn2cc(C)cn2)no1`, for which the INHIBITION is on record as 0.914%. The result for `Cc1csc(N2CCCN(C(=O)c3occc3C)CC2)n1` reads 46.2%; that for `Nc1cc(N2CCOCC(Cc3ccc4[nH]ccc4c3)C2)ncn1` (centres undefined), 66.5%; that for `CN(C)C1(CNC(=O)CC=Cc2ccc(F)cc2)CCOCC1`, -18%. Next, `COc1ccc(C[C@H]2CN(C(=O)CN(C)C)CC[C@H]2OC)cc1`: 41.6%; `CCc1cnc(CN(C)C(=O)Nc2cnn(CC3CCCO3)c2)s1` (centres undefined): 51.4%.

For `Cc1cc(NC(=O)CN(c2ccccc2)C(C)C)on1`, the INHIBITION is 13%. The result for `O=C(CC1CC1)N[C@@H]1CN(C(=O)c2cccs2)C[C@@H]2CCCO[C@@H]21` reads 53.9%; that for `COC(=O)CNC(=O)c1cc(-c2ccccc2)nc2ncnn12`, 28.2%. Next, `CN1CCN2C[C@@H](CO)[C@H](c3ccccc3)[C@H]2C1`: 17.7%; `CN(CC(=O)NCCc1ccccn1)C(=O)c1cccs1`: 11%. Next, `CS(=O)(=O)N1CCCCC12CCN(C(=O)c1ccccc1)C2` (centres undefined): 61.8%; `CN(CCOc1cccc(CNC(=O)C2CC2)c1)C1CCOCC1`: 29.2%.

Turning to `c1ccc(CNC[C@H]2COCc3nc4cccnc4n32)cc1`, the INHIBITION stood at 54.7%. For `Cc1ccc(-c2c(C(=O)NC3CCN(C)CC3)csc2C)cc1`, the INHIBITION is on record as 68.4%. Next, `O=C(c1cccc2ccnn12)N1CCC[C@H]1CN1CCCC1`: 19.8%; `NC(=O)c1ccc(CNC(=O)Nc2cn[nH]c2)cc1`: 72.9%. Next, `c1cc(COC[C@H]2CCC[C@]23CNCCO3)ccn1`: 53%; `CC(C)C(=O)N1CCCC2(CCCN2CC2CCCC2)C1` (centres undefined): -26.5%. The result for `c1cnc2c(c1)cc([C@H]1CCCO1)n2CCN1CCCCC1` reads 35.3%; that for `Cc1cc(C)c(CNC(=O)Cc2ccc3c(c2)CCCC3)c(=O)[nH]1`, 40%.

On to `CCOc1nnc(CN2CCC(c3nc4ccccc4[nH]3)CC2)s1`, for which the INHIBITION was -35.9%. With `O=C(c1cc[nH]n1)N1CCCC1c1ccccn1` (centres undefined), the INHIBITION is 13.5%. Next, `Cc1nn(C)c2nc(N3CCC(C(O)c4nccn4C)CC3)sc12` (centres undefined): 12.8%. For the compound `COCC(=O)NCc1cc(=O)n2c(n1)CN(Cc1ccco1)CCC2`, the INHIBITION came out at 47.5%. Turning to `CCOCCN1CCN(CC(O)c2ccc(OC)cc2)CC1` (centres undefined), the INHIBITION is -9.39%. Next, `CN(C)CCN1CC2(CCCN(c3ncc(Cl)cc3F)C2)CCC1=O` (centres undefined): 37.7%; `Cn1cc(CNC2CCOCC2)c(-c2cc3ccccc3o2)n1`: 39.6%.

Turning to `CCOC(=O)[C@@H]1[C@@H](c2ccccc2)CN2CCN(C(=O)C3CC3)C[C@H]12`, the INHIBITION is listed as 12.4%. The result for `Cc1nc(CN2C(=O)CCC23CCN(c2ncccn2)CC3)cs1` reads -38.1%; that for `Cc1cc(NC(=O)CN2CCn3c(nnc3C(C)C)C2)no1`, 63.9%; that for `CNc1nc(CNC(=O)Nc2ccccc2SC)cs1`, 6.14%. Next, `CC(C)CN1CCC(c2nc3ccc(NC(C)C)cn3n2)CC1`: 30.3%. Regarding `CC(C)C[C@@H](C(N)=O)n1cc(-c2cncnc2)nn1`, the INHIBITION is recorded as 12.8%. Next, `CCN(C)S(=O)(=O)N[C@H]1CN(c2ccc(F)cn2)C[C@@H]1C(C)C`: 64.5%. As to `Cc1ccc(CN2C[C@@H]3C[C@H](C(=O)NCc4cccnc4)[C@H](C2)O3)o1`, the INHIBITION was found to be 39.3%. The result for `CC(C)(C)n1ncc2c1CCCC2NCc1ccc2c(c1)CCO2` (centres undefined) reads 61%.

Turning to `CC(C)N1CCN(C(=O)C(C)n2cncn2)CC1` (centres undefined), the INHIBITION was determined as 19.6%. Next, `Cc1noc(CCCC(=O)N2CCCC2c2ccsc2)n1` (centres undefined): 0.914%. For `CCOC(=O)N1CC(C)=C(C)CN1C(=O)Nc1ccc(Cl)c(Cl)c1`, the INHIBITION turned out to be 13%. For the compound `COc1ccc(CN2CCc3nc(C4CCCCN4C)ncc3C2)cc1` (centres undefined), the INHIBITION was 42.6%. Next, `CN1C(=O)c2ccc(NC(=O)CSc3ccc4c(c3)CCC4)cc2C1=O`: 11.5%. For the compound `O=S(=O)(NCc1cccnc1OC1CCCC1)N1CCOCC1`, the INHIBITION is 16.3%.

`O=C1CC(c2ccc(O)cc2)c2c(n3ccsc3nc2=O)N1` (centres undefined): the INHIBITION worked out at 2.66%. Next, `COc1cccc(-n2nnc(C(=O)N3CCCC(C)C3)c2C)c1` (centres undefined): -60.35%; `O=C(Cn1ccc2ccc(Br)cc21)NC[C@@H]1CCCN2CCCC[C@H]12`: 37.1%; `CN(CCS(=O)(=O)c1cc(Cl)ccc1Cl)CC(N)=O`: 10.6%. In the case of `N#CC1(C(=O)N2C[C@@H]3CC[C@H]2CN(Cc2ccncc2)C3)CCOCC1`, the INHIBITION amounted to 26.5%. Next, `COc1ccc(-n2cc3nc(N4CCCC4)[nH]cc-3c2=O)cc1Cl`: 30.8%. Next, `CC(C)(C)NC(=O)CN1CCCC(c2ccc(C(=O)O)cc2)C1` (centres undefined): 26.9%; `CS(=O)(=O)NCc1cn2c(n1)CN(C(=O)c1ccc[nH]1)CC2`: 27.3%. For the compound `CC(C)[C@@H]1CN(C(=O)NCc2ccco2)C[C@H]1NS(=O)(=O)N(C)C`, the INHIBITION turned out to be 62.8%. The result for `Cc1nc(CN2CC[C@H]3[C@@H]2CCC(=O)N3c2cnn(C)c2)cs1` reads -20.1%; that for `COc1cccc(C(=O)NS(=O)(=O)c2cncc(Br)c2)c1OC`, 15.1%.
